The values below come from PubChem BioAssay (Tox21).

Experiment [1] is described as follows: qHTS assay to identify small molecule agonists of the estrogen receptor alpha (ER-alpha) signaling pathway in the presence of an antagonist - cell viability counter screen (AID 1259386). Note: series mostly up to about 92 µM; nearly all actives have a fitted effect of over 30% in size. An outline of the steps:
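Compounds tested at 15 concentrations for 22 h at 37C alongside 10.0nM (final) ICI-182,780 antagonist, in VM7Luc4E2 cells grown in phenol red-free, charcoal-stripped medium. Viability read by CellTiter-Fluor fluorescence after 1 h reagent incubation.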
(In general: qHTS replaces the single test concentration by a dilution series.)

For experiment [2], the target named is Progesterone receptor (Homo sapiens) (UniProt P06401). Put plainly: qHTS assay to identify small molecule agonists of the progesterone receptor (PR) signaling pathway (AID 1346784; calls by dose curve; note: nearly all actives have a fitted effect of over 30% in size). Summed up: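 PR-UAS-bla HEK 293T cells (beta-lactamase reporter under UAS) in 2% charcoal-stripped FBS, dosed with 23 nL compound after 6 hr, incubated 16hr at 37C. LiveBLAzer B/G FRET substrate added, fluorescence read after 2 hours.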

Experiment [3] can be described thus: qHTS assay to identify small molecule antagonists of the progesterone receptor (PR) signaling pathway - cell viability counter screen (AID 1346798). Note: series mostly up to about 92 µM; nearly all actives have a fitted effect of over 50% in size. Summed up:
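PR-UAS-bla HEK293T cells, 3,000/well in 2% charcoal-stripped FBS medium, dosed with compounds plus R5020 agonist and incubated 16 h at 37C. Viability then measured in the same wells by CellTiter-Glo luminescence after 30 min at RT.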

Experiment [4] can be described thus: qHTS assay to identify small molecule antagonists of the TGF-beta/Smad signaling pathway - cell viability counter screen (AID 1346824). Note: nearly all actives have a fitted effect of over 50% in size. Summed up:
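Cytotoxicity counter-screen run in the same wells as the beta-lactamase Smad reporter read: CellTiter-Glo luminescence after 30 min at room temperature. HEK 293T SBE-bla cells had 5 hr compound exposure at 37 C with TGF-beta1 (0.25 ng/mL stock).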

Experiment [5] in a line: qHTS assay to identify small molecule agonists of the TGF-beta/Smad signaling pathway - cell viability counter screen (AID 1346829). Note: top concentration of the series differs between compounds; nearly all actives have a fitted effect of over 45% in size. Summed up: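 Cytotoxicity counter screen: CellTiter-Glo luminescence (30 min, room temperature) measured in the SBE-bla HEK 293T reporter wells after 5 hr compound treatment at 37 C and the 2 hr substrate step.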
Experiment [6] in a line: qHTS assay to identify small molecule agonists of the TGF-beta/Smad signaling pathway (AID 1346859; active = well fitted activation curve with a large enough effect in the signal ratio in the repeat runs, not every such curve was filed as active; the % refers to the signal ratio; note: series mostly up to about 77 µM). An outline of the steps:
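SBE-bla HEK293T cells plated overnight, then compound exposure for 5 h at 37 C. Beta-lactamase reporter read with LiveBLAzer B/G FRET substrate after 2 h at room temperature, fluorescence at 405 nm excitation, 460/530 nm emission.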

Experiment [7] concerns the target Thyrotropin-releasing hormone receptor (Homo sapiens) (UniProt P34981). Kind of experiment: qHTS assay to identify small molecule antagonists of the thyrotropin-releasing hormone receptor (TRHR) signaling pathway (AID 1346877; active = well fitted inhibition curve with a large enough effect in the repeat runs, not every such curve was filed as active; note: series mostly up to about 51 µM). Summed up: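 Antagonist mode: after a 5 min room-temperature compound exposure, cells were stimulated with 1 nM (final) TRH. Dye-loaded TRHR-HEK293 cells were used, and calcium-dependent fluorescence was followed for 3 min, with 15-point titrations run in triplicate.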

The target is the same in experiment [8]. Put plainly: qHTS assay to identify small molecule agonists of the thyrotropin-releasing hormone receptor (TRHR) signaling pathway (AID 1346891; calls by dose curve; note: potency is the fitted concentration of half-maximal effect; for activation: series mostly up to about 58 µM). Summed up: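 HEK293 cells expressing TRHR plated 18 h at 37 C/5% CO2, calcium dye-loaded 2 h at 37 C, then compound added (agonist mode); kinetic calcium fluorescence read 3 min at 1 s intervals; 15 concentrations in triplicate.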

A short description of experiment [9]: Human pregnane X receptor (PXR) small molecule agonists, qHTS cell viability counter screen (AID 1346977). Note: nearly all actives have a fitted effect of over 50% in size. Summed up: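 PXR-Luc HepG2 cells (2,000/well, 5% charcoal-stripped FBS) preincubated 5 hr, then exposed to compounds 24 hr at 37 C. Viability read in the same wells by CellTiter-Fluor fluorescence, reagent added at 23 hr, 1 hr incubation.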
Experiment [10] in a line: Caspase-3/7 induction in HepG2 cells by small molecules, qHTS assay (AID 1346978). Note: nearly all actives have a fitted effect of over 15% in size. An outline of the steps:
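Caspase-3/7 induction was measured by Caspase-Glo 3/7 luminescence (30 min, room temperature) after a 17 hr compound exposure of wild-type HepG2 cells seeded at 2,000 per well and pre-incubated 5 hr.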

Experiment [11] can be described thus: Caspase-3/7 induction in CHO-K1 cells by small molecules, qHTS cell viability counter screen (AID 1346979). Note: nearly all actives have a fitted effect of over 35% in size. An outline of the steps:
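Wild-type CHO-K1 cells (1,500/well) treated with compound after 5 h plating; after 16 h at 37C, viability read as CellTiter-Fluor fluorescence following 1 h reagent incubation, in the same wells as the caspase read.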

Experiment [12] can be described thus: Caspase-3/7 induction in CHO-K1 cells by small molecules, qHTS assay (AID 1346980). Note: nearly all actives have a fitted effect of over 15% in size. Summed up:
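Luminescent Caspase-Glo 3/7 read (30min, room temperature) quantified apoptosis induction. Cells were wild-type CHO-K1, treated with compound for 17hr at 37 C and 5% CO2.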

Experiment [13] can be described thus: Caspase-3/7 induction in HepG2 cells by small molecules, qHTS cell viability counter screen (AID 1346981). Note: series mostly up to about 92 µM; nearly all actives have a fitted effect of over 30% in size. Summed up: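 CellTiter-Fluor fluorescence measured viability in the same wells used for Caspase-Glo 3/7. HepG2 (wild type) at 2,000 cells/well were pre-incubated 5 hr, dosed, and given reagent at 16 hr, with 1 hr further at 37C.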
Experiment [14] deals with Nuclear receptor subfamily 1 group I member 2 (Homo sapiens) (UniProt O75469). Kind of experiment: Human pregnane X receptor (PXR) small molecule agonists, qHTS assay (AID 1346982). Note: nearly all actives have a fitted effect of over 35% in size. Note: potency is the fitted concentration of half-maximal effect. Summed up: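 Agonist mode: luminescence from ONE-Glo after 24 h compound exposure at 37C in HepG2 cells carrying hPXR-responsive CYP3A4 luciferase, plated in charcoal-stripped serum medium 5 h beforehand.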

The target is the same in experiment [15]. Put plainly: CYP3A4 induction through human pregnane X receptor (PXR) by small molecules, qHTS assay (AID 1346984). Note: nearly all actives have a fitted effect of over 40% in size. An outline of the steps: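 Read-out is luminescence after One-Glo addition, following a 3 hr, 37C incubation with Luciferin-IPA CYP3A4 substrate (3uM final). Before that, compounds were on DPX-2 cells (HepG2 co-transfected with PXR element plus CYP3A4-promoter luciferase) for 24 hr at 37C.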

Experiment [16] has the same target. Kind of experiment: Human pregnane X receptor (PXR) activation by small molecules, qHTS assay (AID 1346985). Note: nearly all actives have a fitted effect of over 40% in size. Summed up: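 DPX-2 cells (HepG2 co-transfected with a PXR response element and a CYP3A4-promoter luciferase construct) were seeded at 2,000 per well, rested 5 hr at 37C, then exposed to DMSO-dissolved compounds for 24 hr. Activation was read as luciferase luminescence.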

Experiment [17] has as its target Nuclear receptor subfamily 1 group I member 2 (Rattus norvegicus) (UniProt Q9R1A7). Kind of experiment: Rat pregnane X receptor (rPXR) activation by small molecules, qHTS assay (AID 1346983). Note: nearly all actives have a fitted effect of over 20% in size. The following applies: rPXR luciferase reporter cells, One-Glo luminescence, 24 h; max activation: stronger effect = higher value. An outline of the steps:
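Luminescent readout (One-Glo luciferase, 30 min room temperature) followed 24 hr compound treatment at 37 C of rPXR cells plated 2,000 per well and preincubated 5hr; qHTS format with compounds delivered in DMSO.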

The target in experiment [18] is Cytochrome P450 2D6 (Homo sapiens) (UniProt P10635). Kind of experiment: Cytochrome P450 Family 2 Subfamily D Member 6 (CYP2D6) small molecule antagonists: luciferase reporter qHTS assay (AID 1671196). For activity change, negative = inhibition: series mostly up to about 120 µM. Note: nearly all actives have a fitted effect of over 50% in size. Note: potency is the fitted concentration of half-maximal effect. Summed up:
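CYP2D6 activity was followed as luminescence from its luciferin product after a 1 h NADPH-driven reaction at room temperature. Enzyme-substrate mix and compound were pre-incubated for 10 min, and the signal was read 20 min after adding detection reagent.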
A general note: A reporter such as luciferase makes a cellular process visible.

SMILES strings stand for the structures. Values without a mark were called inactive. Results filed as inconclusive are left out. The source made the active and inactive calls. Unless noted, calls come from the whole dose curve; as a rule, active = well fitted curve in the direction sought with a large enough effect in the repeat runs; inconclusive = weak or mixed curves; inactive = no such curve, though single readings can be large; an effect the other way counts as inactive or inconclusive.
% is set by controls: 0 for no effect and ±100 for the full control effect.

Chain of Nuclear receptor subfamily 1 group I member 2 (Homo sapiens) (O75469 whole entry, looked up): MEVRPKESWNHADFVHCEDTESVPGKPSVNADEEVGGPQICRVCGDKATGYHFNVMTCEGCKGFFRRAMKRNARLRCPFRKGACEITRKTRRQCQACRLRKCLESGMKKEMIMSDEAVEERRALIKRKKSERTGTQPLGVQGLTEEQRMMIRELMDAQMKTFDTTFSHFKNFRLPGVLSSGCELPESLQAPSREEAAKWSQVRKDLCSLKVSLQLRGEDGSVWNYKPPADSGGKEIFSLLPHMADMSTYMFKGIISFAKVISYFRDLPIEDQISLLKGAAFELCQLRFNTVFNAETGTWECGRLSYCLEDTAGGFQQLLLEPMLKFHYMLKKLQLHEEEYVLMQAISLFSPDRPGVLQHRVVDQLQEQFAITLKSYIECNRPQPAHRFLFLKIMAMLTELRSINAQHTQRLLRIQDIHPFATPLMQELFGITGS
Chain of Nuclear receptor subfamily 1 group I member 2 (Rattus norvegicus) (Q9R1A7 whole entry, looked up): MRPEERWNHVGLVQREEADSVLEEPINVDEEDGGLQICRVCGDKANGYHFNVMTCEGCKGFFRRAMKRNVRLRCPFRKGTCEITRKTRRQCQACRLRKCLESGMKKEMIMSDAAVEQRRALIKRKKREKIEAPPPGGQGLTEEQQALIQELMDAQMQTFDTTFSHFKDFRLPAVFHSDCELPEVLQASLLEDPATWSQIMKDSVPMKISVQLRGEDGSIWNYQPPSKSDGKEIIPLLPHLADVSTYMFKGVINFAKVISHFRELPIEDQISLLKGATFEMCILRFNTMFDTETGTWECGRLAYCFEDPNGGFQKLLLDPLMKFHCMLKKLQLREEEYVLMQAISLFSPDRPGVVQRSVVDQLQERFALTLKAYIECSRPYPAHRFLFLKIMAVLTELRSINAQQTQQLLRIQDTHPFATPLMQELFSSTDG
Chain of Cytochrome P450 2D6 (Homo sapiens) (P10635 whole entry, looked up): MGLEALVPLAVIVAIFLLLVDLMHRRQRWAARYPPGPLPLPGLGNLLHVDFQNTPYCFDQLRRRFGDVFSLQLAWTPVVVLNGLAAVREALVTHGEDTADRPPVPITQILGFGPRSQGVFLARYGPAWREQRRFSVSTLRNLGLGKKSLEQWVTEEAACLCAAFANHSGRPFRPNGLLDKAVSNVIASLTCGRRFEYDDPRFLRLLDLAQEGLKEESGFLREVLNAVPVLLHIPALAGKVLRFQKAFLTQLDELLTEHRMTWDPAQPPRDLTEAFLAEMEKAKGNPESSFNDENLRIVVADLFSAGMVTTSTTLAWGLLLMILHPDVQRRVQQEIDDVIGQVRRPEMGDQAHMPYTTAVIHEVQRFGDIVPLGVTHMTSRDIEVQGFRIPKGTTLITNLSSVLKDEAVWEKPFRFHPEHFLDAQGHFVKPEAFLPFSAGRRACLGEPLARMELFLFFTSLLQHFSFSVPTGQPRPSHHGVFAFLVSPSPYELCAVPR
Chain of Thyrotropin-releasing hormone receptor (Homo sapiens) (P34981 whole entry, looked up): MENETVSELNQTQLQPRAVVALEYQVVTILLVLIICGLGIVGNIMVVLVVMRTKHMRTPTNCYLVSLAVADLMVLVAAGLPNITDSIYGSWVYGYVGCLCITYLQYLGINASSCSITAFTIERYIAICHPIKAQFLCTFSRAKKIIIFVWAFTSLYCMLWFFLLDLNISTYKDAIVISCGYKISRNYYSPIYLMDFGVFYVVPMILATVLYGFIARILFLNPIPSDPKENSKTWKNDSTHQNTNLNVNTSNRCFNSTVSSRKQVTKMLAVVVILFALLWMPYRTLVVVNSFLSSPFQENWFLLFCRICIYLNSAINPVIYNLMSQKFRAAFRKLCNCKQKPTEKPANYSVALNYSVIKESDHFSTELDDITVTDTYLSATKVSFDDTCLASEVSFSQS
Chain of Progesterone receptor (Homo sapiens) (P06401 whole entry, looked up): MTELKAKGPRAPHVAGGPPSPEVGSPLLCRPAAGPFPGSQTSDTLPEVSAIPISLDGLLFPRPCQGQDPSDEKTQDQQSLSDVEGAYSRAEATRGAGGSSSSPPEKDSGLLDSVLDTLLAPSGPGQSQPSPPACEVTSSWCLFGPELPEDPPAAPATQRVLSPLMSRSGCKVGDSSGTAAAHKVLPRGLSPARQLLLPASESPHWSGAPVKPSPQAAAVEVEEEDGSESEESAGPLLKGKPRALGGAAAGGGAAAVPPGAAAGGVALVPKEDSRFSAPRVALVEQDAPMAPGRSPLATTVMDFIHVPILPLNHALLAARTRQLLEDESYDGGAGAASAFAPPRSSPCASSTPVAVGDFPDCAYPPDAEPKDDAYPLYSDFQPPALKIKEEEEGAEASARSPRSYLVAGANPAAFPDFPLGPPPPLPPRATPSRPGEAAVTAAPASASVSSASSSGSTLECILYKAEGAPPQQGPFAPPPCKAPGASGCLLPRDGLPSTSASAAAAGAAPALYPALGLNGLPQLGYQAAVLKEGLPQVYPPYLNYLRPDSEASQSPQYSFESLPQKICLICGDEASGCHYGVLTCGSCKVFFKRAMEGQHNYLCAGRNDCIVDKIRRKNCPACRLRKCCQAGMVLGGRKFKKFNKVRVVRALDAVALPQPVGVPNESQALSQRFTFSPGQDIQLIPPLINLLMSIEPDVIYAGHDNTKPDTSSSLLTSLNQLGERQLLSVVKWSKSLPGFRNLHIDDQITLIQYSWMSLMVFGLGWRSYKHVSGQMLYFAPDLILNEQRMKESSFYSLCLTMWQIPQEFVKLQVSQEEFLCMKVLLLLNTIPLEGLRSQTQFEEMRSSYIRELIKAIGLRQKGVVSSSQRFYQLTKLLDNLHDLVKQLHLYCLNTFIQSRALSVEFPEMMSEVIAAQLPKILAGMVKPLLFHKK

On to `c1ccc(-c2nc[nH]c2-c2ccccc2)cc1`, for which the Potency entry in [1], in experiment [3], in experiment [4], in experiment [5], in experiment [8] and in experiment [9] was “inactive” each time. Further, the Potency entry in [11], in experiment [12], in experiment [13], in experiment [14], in experiment [15] and in [16] was “inactive” in each case. Moreover, the outcome in experiment [2], in [6], in [7] and in experiment [10] was inactive.
Turning to `CCN1CCC[C@H]1CNC(=O)c1c(OC)ccc(Br)c1OC`, the Potency result in experiment [1], in experiment [3], in experiment [4], in experiment [5], in experiment [9] and in experiment [11] was “inactive” throughout. The Potency result in experiment [12], in experiment [13], in experiment [14], in [15] and in experiment [16] was “inactive” in each case. In addition, the compound was called inactive in [2], in experiment [6] and in experiment [10]. Further, the max activation in experiment [17] was 7.68%.
Take `CC(=O)CC(=O)c1ccccc1`: the Potency entry in [1], in [3], in experiment [4], in experiment [5], in experiment [8] and in [9] was “inactive” in each case. Moreover, the Potency result in experiment [11] and in [12] was “inactive” each time. The result in experiment [2], in experiment [6] and in experiment [7] was inactive.
In the case of `CCOc1ccc2[nH]cc(C(=O)NCc3ccccc3)c(=O)c2n1`, the Potency entry in experiment [1], in experiment [4], in experiment [5], in experiment [8], in experiment [9] and in experiment [12] was “inactive” in each case. Moreover, the Potency result in experiment [13] and in [18] was “inactive” each time. For the same compound, the call in [2], in experiment [6], in experiment [7] and in experiment [10] was inactive. The Potency in experiment [14] is 19.3 µM (active).
In the case of `COC(=O)CSc1cc(N=c2sc(=O)n3n2CCCC3)c(F)cc1Cl`, the Potency entry in [1], in [3], in [9], in experiment [11], in experiment [12] and in [14] was “inactive” each time. Further, the result in experiment [2] was inactive. Besides, in experiment [18], the Potency was 63.3 µM (active).
Take `CCOC(=O)CC(=O)c1cc(F)c(Cl)nc1Cl`: the Potency result in experiment [1], in experiment [3], in experiment [4], in [5], in experiment [9] and in [11] was “inactive” each time. Besides, the Potency result in experiment [12], in experiment [13], in experiment [14] and in [18] was “inactive” each time. Besides, the result in experiment [2], in experiment [6] and in [10] was inactive.
Consider `O=C(O)Cn1c(C(=O)Nc2nc(-c3ccccc3Cl)cs2)cc2ccccc21`, for which the Potency result in experiment [1], in experiment [3], in experiment [4], in experiment [5], in [9] and in experiment [12] was “inactive” each time. For the same compound, the Potency result in experiment [13], in experiment [15], in [16] and in experiment [18] was “inactive” each time. Moreover, the result in [2], in experiment [7] and in experiment [10] was inactive. The Potency was 3.79 µM (active) in [8] and 26.6 µM (active) in experiment [14]. Moreover, the max activation in experiment [17] is -0.843%.
As to `Cc1c(Cn2ccnc2)c2ccccc2n1CCC(=O)O`, the Potency result in experiment [1], in experiment [3], in [4], in [5], in [9] and in experiment [11] was “inactive” throughout. Moreover, the Potency entry in experiment [12], in [13], in [14], in experiment [15] and in [16] was “inactive” each time. The result in [2], in experiment [6] and in experiment [10] was inactive. In addition, the max activation in experiment [17] is -1.57%.
As to `NC[C@H]1O[C@H](O[C@H]2[C@H](O)[C@@H](O[C@H]3O[C@H](CO)[C@@H](O)[C@H](N)[C@H]3O)[C@H](N)C[C@@H]2N)[C@H](O)[C@@H](O)[C@@H]1O`, the activity change, negative = cytotoxicity in experiment [1] is -3.74% [at 8.39 µM]; in experiment [3], 1.76% [at 8.39 µM]; in experiment [5], 4.11% [at 6.97 µM]; in experiment [9], -6.07% [at 8.39 µM]; in experiment [13], -2.29% [at 8.39 µM]. The activation was 0.496% [at 8.39 µM] in experiment [2], -1.71% [at 6.97 µM] in experiment [6] and 13.1% [at 8.39 µM] in experiment [14]. Further, in experiment [4], the viability change, negative = cytotoxic is 0.819% [at 6.97 µM]. In [10], the caspase activation is 0.334% [at 8.39 µM]. The caspase-3/7 activation in experiment [12] was 1.24% [at 8.39 µM]. In experiment [17], the max activation is -1%. Also, the Potency result in experiment [15] and in [16] was “inactive” each time. The activity change, negative = inhibition in experiment [18] was -0.562% [at 10.5 µM].
